# Source: PubChem BioAssay
# RBX1-CUL1 inh = human ROC1-CUL1 E3 ligase inhibition; in vitro K48 di-Ub FRET, acceptor:donor ratio, 45 min; P62877+Q13616; inhibition, % at 10 µM; 0.6% of 140,000 active; AID 1347404; in the data active = inhibition above about 25%
# A number is an active result; n = inactive. This is one part of a sample in which hits are shown more often than they occur.
SMILES,RBX1-CUL1 inh
Cc1c(C(=O)Nc2cccc(F)c2)sc2nc(-c3cc4ccccc4oc3=O)[nH]c(=O)c12,n
Nc1cc2nsnc2cc1Br,96.4
O=C1NC(=S)N(c2cccc(Br)c2)C(=O)/C1=C/c1ccccc1O,n
CCOc1cc(CNc2ccc(C)c(Cl)c2)cc(Cl)c1OCc1ccc(Cl)cc1Cl,n
CCCCOc1cccc(NC(=O)c2ccco2)c1,n
Cc1n[nH]c(C)c1CCCOc1ccccc1Cl,n
O=C(Nc1ccc2nc(SCC(=O)N3CCOCC3)sc2c1)c1cccc(F)c1,n
COc1ccc(-n2nc(C)c3[nH]c(-c4cc(C)nn4C)nc32)cc1,n
COC(=O)c1cccc(-c2ccc(C=C3C(=O)OC(c4ccccc4)OC3=O)o2)c1 (stereo not given),n
Cc1ccc(C2C(C(=O)c3cc4ccccc4o3)C(=O)C(=O)N2c2nnc(SCc3cccc4ccccc34)s2)cc1 (stereo not given),n
CCOc1cc(/C=C2\C(=O)NC(=O)N(c3ccc(Cl)cc3)C2=O)cc(Br)c1O,n
COc1cc(CNc2ccc(N3CCCCC3)cc2)cc(Cl)c1OCc1cccs1,n
Cc1ccccc1OCC(=O)NNc1ccc([N+](=O)[O-])cc1[N+](=O)[O-],35.9
CC(C)c1ccc(/C=C/C(=O)NCc2ccc3c(c2)OCO3)cc1,n
COc1cc(OC)nc(N2C[C@H]3OC(=O)N(CCc4ccccn4)[C@H]3C2)n1,n
O=C1c2ccccc2C2C3CC=CC3c3c(ccc4ccccc34)N12 (stereo not given),n
COC1(OC)OC=C(C#N)C(c2ccccc2)C1(OC)OC (stereo not given),n
COc1cccc2c1OCCCN(C(=O)c1ccc(-n3cc(NC(=O)c4cccnc4)cn3)cc1)C2,n
O=C1C(=O)N(c2nnc(SCc3ccc(Cl)cc3)s2)C(c2cccc(O)c2)C1C(=O)c1cc2ccccc2o1 (stereo not given),n
CC1=NC2=C(C(=O)CC(C)(C)C2)C(c2ccccc2OCc2ccccc2)C1C(=O)OC(C)C (stereo not given),n
C=CCOc1c(Cl)cc(/C=c2/sc3nc4ccccc4n3c2=O)cc1OCC,n
CCc1ccc(-c2nc3cc(NC(=O)/C=C\c4ccco4)ccc3o2)cc1,n
Cc1cc(C)c2c(CC(N)=O)coc2c1C,n
CN(C)CCOc1ccc2c(c1)C(=O)c1ccccc1CS2,100.6
CCc1ccc(/C=C2\C(=O)NC(=S)N(C)C2=O)cc1,n
SMILES,RBX1-CUL1 inh
CCn1c(COc2ccc(C)cc2)nnc1SCC(=O)Nc1cccc(C(F)(F)F)c1,n
O=C1/C(=C/c2ccco2)SC(=S)N1c1ccccc1Br,n
O=C(Nc1ccc(OCCOc2ccccc2)cc1)c1ccco1,n
O=C(Cc1cccc2ccccc12)Nc1ccc(O)cc1,n
CS(=O)(=O)Oc1ccc2c(-c3ccccc3C(=O)O)c3ccc(=O)c(I)c-3oc2c1I,117
CCN=C1CC=CC=C(C(=O)/C=C/c2ccccc2Cl)C1=O,n
Cc1ccc(S(=O)(=O)Nc2cccc(Cl)c2)cc1C(N)=O,n
O=C(C(C(F)(F)F)C(F)(F)F)N1CCN(Cc2ccccc2)CC1,53.2
COc1cccc(-n2nnc(C(=O)N3CCCc4ccccc43)c2C)c1,n
NC(=O)c1cc(N2C(=O)C3C4c5ccccc5C(c5ccccc54)C3C2=O)ccc1Cl (stereo not given),n
COc1cc(CN2CCc3[nH]nc(-c4cccc(F)c4)c3C2)ccc1F,n
CCCN1C(=O)/C(=C/c2ccc(N(C)C)cc2)SC1=S,n
Cc1ccc(N2NC(=O)/C(=C/c3ccc(-c4ccc(S(=O)(=O)Nc5nccs5)cc4)o3)C2=O)cc1,71.7
O=C(O)c1cc2c3c(c1)C1CC=CC1C(c1ccc(Br)cc1)N3CC1CC=CC21 (stereo not given),102
COc1cc(/C=C2\C(=O)N(c3ccc(S(N)(=O)=O)cc3)N=C2C)cc(Br)c1OCC(C)C,n
Cc1cccc(N2C(=O)CC(N3CCc4ccccc4C3)C2=O)c1 (stereo not given),n
Oc1ccc(NCc2ccccc2OCc2ccccc2F)cc1,n
C=CC(Sc1ccc(C)cc1)S(=O)(=O)c1ccc(C)cc1 (stereo not given),n
Cc1ccc(CNC(=O)c2sc3nc(-c4cccs4)ccc3c2N)cc1,n
CSCCc1n[nH]c2c1CN(C(=O)c1nn(C)cc1Cl)CC2,n
CNc1ncccc1C(=O)NCC1CCN(c2cnn(C)c(=O)c2)C1 (stereo not given),n
O=C1N=C(Cc2ccc(-c3ccc(Cl)c(Cl)c3)o2)C(=O)N1Cc1ccccc1,n
CC(C)N1C(=O)/C(=C\c2ccc(N(C)C)cc2)C(=O)N(Cc2ccco2)C1=O,n
CCc1cccc(CC)c1NC(=O)c1sc2nc3ccc(C)cc3cc2c1N,n
Cc1ccc(C)n1-c1ccc(CC(=O)O)cc1,66.9
SMILES,RBX1-CUL1 inh
Clc1ccc2c(NCCN3CCN(CCCCCCCN4CCN(CCNc5ccnc6cc(Cl)ccc56)CC4)CC3)ccnc2c1,27
Cc1ccc2nc(/C(C#N)=C/c3ccccc3Cl)[nH]c2c1,n
Cc1oc2cc(OC(C)C)ccc2c(=O)c1Oc1ccccc1F,n
O=C1C(Sc2ncn[nH]2)=CC(=NS(=O)(=O)c2ccc(Cl)cc2)c2ccccc21,90
O=C1C=C(N2CCc3ccccc32)c2ccccc2C1=O,77
Cc1ccc(C(=O)O)cc1-n1c(C)ccc1C,95.8
O=C(O)c1cc(C(=O)O)c([N+](=O)[O-])cc1Cl,n
COc1cc(N)ccc1OCCCOc1ccc(N)cc1OC,n
CC1=NOC(=O)/C1=C\c1ccc(-c2cc(Cl)ccc2Cl)o1,97
O=C1NC(=S)N(c2cccc(Cl)c2Cl)C(=O)/C1=C/c1cn(Cc2ccc3ccccc3c2)c2ccccc12,n
Cc1ccc(OCCOc2ccccc2/C=C2\SC(=N)NC2=O)c(C)c1,n
O=C1S/C(=C\c2cc(Cl)c(O)c(Cl)c2)C(=O)N1c1cccc(Cl)c1,n
CCN(CC)C1=NC=CC(c2ccccc2)=CC1Cc1ccccc1 (stereo not given),n
COc1ccc(C(=O)NC2CC2)c(OC2CCN(Cc3ccccn3)CC2)c1,n
O=C(Nc1ccc2nc(SCC(=O)N3CCOCC3)sc2c1)c1ccc(Br)cc1,n
CCc1nc2ccccc2c(NC(=O)CNC(C)(C)CO)c1C,n
O=[N+]([O-])c1ccc(-c2cc(-c3ccccn3)nc(-c3ccccn3)c2)cc1,n
CCC(C)n1c(C)c(C)n2c3c(=O)n(CC(C)C)c(=O)n(C)c3nc12 (stereo not given),n
O=C1C2CSCN2C(=O)N1c1ccc(Cl)cc1 (stereo not given),n
CNC(=S)Nc1ccc(C)cc1,n
Cc1c(C(c2ccc(Br)cc2)C2C(=O)Oc3ccccc3C2=O)c(=O)n(-c2ccccc2)n1C (stereo not given),n
CCOC(=O)C(C(C)=O)C1=C(Br)C(=O)C(=O)c2ccc(Br)cc21 (stereo not given),48
CCOc1ccc(NC(=O)CN2CCN(C3CCCCC3)C(=O)C2=O)cc1,57.8
COc1cccc(-c2noc(-c3ccc(NC(C)(C)CO)nc3)n2)c1OC,n
COc1cccc([C@H]2Nc3ccc(S(=O)(=O)Nc4ccc(C)c(C)c4)cc3[C@H]3C=CC[C@H]32)c1,n
SMILES,RBX1-CUL1 inh
Cc1cc(C)c(NC(=O)C2CCN(C(=O)c3ccccc3F)CC2)c(C)c1,n
C/C(=N\NC(=O)c1ccccc1[N+](=O)[O-])c1ccccc1,n
CCN(CC)S(=O)(=O)c1ccc(-c2csc(=Nc3ccccc3)n2-c2ccccc2)cc1,n
COc1ccc(NCc2cccc(OCc3ccccc3Cl)c2)cc1,n
CCN1CCN(CC(O)COc2ccc(CNC3CCCC3)cc2OC)CC1 (stereo not given),n
Cc1ccc(Nc2nc(Nc3ccc(C)c(C)c3)nc(N3CCOCC3)n2)cc1C,n
Cc1cc(C)nc(NCc2cccnc2N2CCN(C)CC2)n1,n
Cc1cc(/C=C2/C(=O)NC(=S)N(c3ccc(F)cc3)C2=O)c(C)n1-c1ccc(O)cc1,n
